# Assay results as given in ChEMBL document CHEMBL4513216, “Probing the Open Global Health Chemical Diversity Library for Multistage-Active Starting Points for Next-Generation Antimalarials” (ACS Infect Dis, 2020).
# In all, about 69,000 compounds went through this assay and about 8,600 (12%) showed an effect of 50% or more. The sample holds strong results, similar compounds and a random draw of the others, so the mix is not that of the screen.
# Test system: Plasmodium berghei
# Experiment: Screen against P. berghei liver stage (PbLuc), transformed with Luciferase, at 10uM
# Format: functional, HepG2
# Conditions: tested at 10 uM
row,SMILES,INHIBITION [%]
1,Cc1cc(Cc2ccc(F)cc2)cc(C2CCCNC2)n1 (configuration not stated),32.3
2,CN(C)C(=O)CN1CCc2onc(-c3ccccc3F)c2C1,-17.8
3,CCc1cc(N2CCN3CCCCC3C2)n2nccc2n1 (configuration not stated),30.9
4,Cc1ccc(C)c(NS(=O)(=O)c2cc3c(c(C(=O)O)c2)OCCO3)c1,38.8
5,COc1cc(CN2CCC3(CC(Nc4ccncn4)C3)C2)cc(OC)c1 (configuration not stated),44.1
6,O=C(NCC1CCCCC1)NC1CCCc2c1cnn2CCO (configuration not stated),55.1
7,CN(CC(=O)N1CCN(c2cnccn2)CC1)c1ccc(Cl)cn1,-1.38
8,Cc1ccccc1N1CC(C)N(Cc2ccc(C)c(F)c2F)CC1=O (configuration not stated),-8.92
9,Cc1ccc(SCCN(C)C(=O)c2cn(CCN)nn2)cc1,-122
10,COc1ccnc(N2CCN(C(=O)COCC(F)(F)F)CC2)n1,-2.725
11,CCSc1ncc(CN2CCN(c3nc(C)cnc3C)CC2)cn1,-50.8
12,CCOC(=O)CNC(=O)NCc1cccn1Cc1ccc(F)cc1,16.8
13,CN(Cc1cc(Br)cs1)Cc1nnsc1Cl,46.3
14,COCC1c2c(cnn2C)CCN1Cc1cccc(C)c1 (configuration not stated),26.3
15,CCN(CC)c1ccc(C(=O)NCc2cccnc2-n2cncn2)cn1,16.6
16,CC(NC(=O)NCCCN(C)S(C)(=O)=O)c1ccncc1 (configuration not stated),1.77
17,COCC(=O)N1CCCn2c(CN3CCCC3)nnc2C1,56.6
18,CC(NCC(=O)NCC(=O)Nc1ccc(F)cc1)c1cccs1 (configuration not stated),0.734
19,CCOCC1CN(Cc2cnn(C)c2)Cc2c1cnn2CC (configuration not stated),53.2
20,COc1ccc(Oc2ncccc2NC(=O)N2CCOC(C)C2)cc1 (configuration not stated),44.3
21,COc1ccc(OC)c(-c2nc(CN(C)Cc3nncn3C)c(C)o2)c1,57.8
22,O=C(NC1CC1)c1cc(Sc2ncccn2)ccn1,-17.1

row,SMILES,INHIBITION [%]
1,Cc1cc(C)n(CCCNc2ncnc3c2NC(=O)CN3)n1,57.3
2,CN(CC(=O)N1CCCN(Cc2cscn2)CC1)c1cnccn1,13.9
3,Cc1nc(C)n(CC2CCCN(CC(=O)NC3CCOCC3)C2)n1 (configuration not stated),-17
4,CCC(=O)N1CCCN(c2cncc(-n3nc(C)cc3C)n2)CC1,13.2
5,Cc1ccc(-c2nnn(CCN3C(=O)CCC3=O)n2)cc1,-47.1
6,CC(Cn1ccnc1)NC(=O)Cc1ccc2c(c1)OCCO2 (configuration not stated),-21.8
7,Cc1nn(C)cc1-c1cc(C(F)F)n2nc(CCC(=O)O)nc2n1,21.9
8,c1csc(CN2CCCn3cnc(CN4CCCC4)c3C2)c1,41.6
9,Cc1noc(C)c1-c1cccc(C2CCNCC2)n1,5.11
10,CCC[C@H]1CN(c2cncc(C(=O)N3CCCCC3)n2)C[C@@H]1N(C)C,-12.2
11,CNc1nc(C2CCCN2C(C)=O)nc2c1CCN(CC1CC1)C2 (configuration not stated),-2.42
12,COCCN1CCC2(CC1)CN(CCn1cccn1)C(=O)CO2,23.3
13,Cc1ccc(C(=O)N2CCC3(CC2)COC(COc2cccnc2)C3)o1 (configuration not stated),3.69
14,O=C(CCc1ccsc1)NCC1CCN(c2ccccc2)C1 (configuration not stated),2.74
15,CN(CC(=O)NCC1CCCCC1)S(=O)(=O)c1cccnc1,-7.93
16,CCCc1nc(C)cc(NCCc2nnc(N)s2)n1,-16.9
17,O[C@H]1CN(Cc2ccc3c(c2)OCCO3)CC[C@@]12CCCO2,19.6
18,Cc1nn(Cn2ccc(C(=O)N3CCC(C)CC3)n2)c(C)c1Cl,-20.8
19,CCCn1nccc1NC(=O)CN1CCCC1c1c(C)nn(C)c1C (configuration not stated),34.1
20,O=C1CCC(c2nc(C3CCN(C(=O)Cc4cccs4)CC3)no2)N1 (configuration not stated),-31.1
21,Cc1ccc2nc(CNCCCN3CCCC3=O)cc(O)c2c1,31.7
22,O=c1[nH]c2c(c(=O)n1C1CCCCC1)CCC2NCc1ccccc1 (configuration not stated),52.1

row,SMILES,INHIBITION [%]
1,O=C(Nc1ccccc1N1CCOC1=O)N1CCc2sccc2C1,18.4
2,Cc1nn(C)c(C)c1CC(=O)N1CCCC(n2ccnc2)C1 (configuration not stated),44.3
3,O=C(C1CCCCC1)N1CCN(Cc2nc(-c3ccco3)no2)CC1,23.7
4,NC(=O)NC(=O)CCN1CCC(C(=O)c2cc(F)ccc2F)CC1,40.5
5,Cc1nn(C)cc1-c1cncn1CCc1ccc2c(c1)OCCO2,27.6
6,COc1ccc(OC)c([C@@H]2N[C@H](c3nccs3)Cc3ccsc32)c1,43.4
7,CCc1nnc(CN2CCC(C3CCCCCN3C(=O)C3CC3)CC2)o1 (configuration not stated),62.8
8,COc1ccccc1C(=O)NC(C)CC(=O)O (configuration not stated),51.3
9,O=C(NC1CCC1)[C@@H]1C[C@@H]2CCN(Cc3ccncc3)C[C@H]2O1,32.7
10,Cn1cc(CN2C[C@H]3CCC[C@@]3(COc3ccccn3)C2)cn1,67.5
11,Cc1c(CN2CCCC2(C)C(=O)NC2CCCC2)cnn1C (configuration not stated),1.62
12,CN(CCS(=O)(=O)c1cc(Cl)ccc1Cl)CC(N)=O,10.6
13,OC1(CNCCc2nc3c(s2)CCCC3)CCNC1 (configuration not stated),-41.6
14,Cc1cc(C(=O)N2CCCN(Cc3cnn(C)c3)CC2)no1,27.335
15,CCCc1noc(C2CCCCN2C(=O)C2CCCC2)n1 (configuration not stated),-11.7
16,COCc1ccc(CNc2cncc(-n3cccn3)n2)cc1,-21.9
17,FC(F)(F)c1cccc(OC2CCN(Cc3ncc[nH]3)CC2)c1,79.7
18,COc1cc(C)c(S(=O)(=O)CC(=O)N(C)C2CC2)cc1OC,50.4
19,COCCN(C)C(=O)Nc1ccc2c(ccn2CC(=O)N(C)C)c1,19.73
20,c1ccc(CCNc2cccc(C3CCCNC3)n2)cc1 (configuration not stated),34
21,CN(C)C(=O)c1cc(-c2ccccc2)[nH]n1,-35
22,O=C(NC[C@H]1OC[C@@H](NC2CCOCC2)[C@@H]1O)Nc1ccccc1,51

row,SMILES,INHIBITION [%]
1,CCn1nc(C)c2ncnc(NCCn3cccn3)c21,-15
2,O=C(c1cccnc1)N1CCn2cc(CN3CCCC3)nc2C1,31.1
3,CCN(CC)Cc1cc(=O)n2c(n1)CN(S(=O)(=O)C1CC1)CCC2,-3.26
4,CC(C)CN1CC2(CCN(C(=O)c3cnccn3)CC2)CC1=O,-33
5,Cc1ccc2c(cnn2CCC(=O)NCc2csc(C3CC3)n2)c1,26.9
6,CCN(CC)[C@@H]1CN(Cc2ccc(C)o2)[C@@H]2CCCO[C@H]12,63.1
7,COCc1cnc2n1CCN(Cc1cccnc1)C2C (configuration not stated),-0.182
8,CC(CCc1ccc(O)cc1)NC1CCN(C(=O)C(C)C)CC1 (configuration not stated),42.1
9,O=C(c1cc(-c2cccs2)cs1)N1CCSCC1,-61.1
10,O=C(NC1CCCC1)O[C@H]1COCCN(c2nc3ccccc3s2)C1,85.1
11,CCOCC1CN(Cc2cnn(C)c2)Cc2ncn(CC3CC3)c21 (configuration not stated),33
12,Cc1cnc(CN2CCCC2c2noc(C(C)C)n2)cn1 (configuration not stated),9.54
13,c1cnn(CC2CN(c3ncnc4ccsc34)CCO2)c1 (configuration not stated),62.4
14,O=C(O)C1CCCN1c1nc(-c2ccc(Cl)cc2)cc(C(F)(F)F)n1 (configuration not stated),26.7
15,Cn1cc(CN2CCn3cc(CNC(=O)C4CCC4)nc3C2)cn1,14.4
16,CCN1CCc2[nH]cnc2C12CCN(C(=O)CCCn1cncn1)CC2,36.3
17,Cn1cc(CN2CCC3(CC2)CN(C(=O)c2cnccn2)CCO3)cn1,-13.2
18,CCc1cnc(N)nc1NCCCN1CCCCC1CO (configuration not stated),6.94
19,Cc1csc(C(C#N)C(=O)NCc2ccccc2)n1 (configuration not stated),52.6
20,Cc1nnc(CN(C)C2CCCN(Cc3noc(C4CC4)n3)C2)o1 (configuration not stated),27.8
21,CC1=CCN(S(=O)(=O)c2cccc(C(=O)N3CCOCC3)c2)CC1,37.1
22,O=C(NCCN1CCOCC1)c1cc(COc2ccccc2F)[nH]n1,63.7

row,SMILES,INHIBITION [%]
1,O=C(NCc1nccs1)N1CCOC(c2ccccc2Cl)C1 (configuration not stated),19.9
2,CC(C)Nc1nc(-c2ccccc2)nc2c1CCN(C(=O)C1CC1)CC2,73.8
3,C1CCC(NC2CCCN(Cc3noc(C4CC4)n3)C2)C1 (configuration not stated),17.3
4,CCCc1nnc(SCc2cc(=O)n3c4c(sc3n2)CCCC4)[nH]1,-4.35
5,O=C(NC1CC1)[C@H]1C[C@@H]2CCN(CCc3ccccc3)C[C@H]2O1,44.4
6,Cc1cc(=O)n(CC(=O)NCC2CCCO2)c(-c2cccc(Cl)c2)n1 (configuration not stated),33.5
7,CN1CCC2(CC1)CN(C(=O)c1cccnc1)Cc1ccccc12,33.4
8,Cc1ccc(CN2C[C@@H]3CN(c4ncc(F)cn4)C[C@@H]3C2)cc1,46.7
9,Cc1nn(C)cc1-c1cc(C(=O)N2CCc3ncc(Cl)cc3C2)no1,38.65
10,Cc1cnc(NC(C)Cc2cccnc2)nc1N(C)C (configuration not stated),55
11,N#Cc1cc(Cn2cnc(C3CCC3)cc2=O)ccc1F,74.3
12,CC(C)(C)OC(=O)N1CCCc2ccc(NCc3cc[nH]c3)cc21,92.1
13,CCN1CCC2(CN(C(=O)N(C)C)CC23CCNCC3)C1=O (configuration not stated),-3.58
14,COc1ccc(CN2CCC3(CC2)NC(=O)CC3c2cnn(C)c2)cc1 (configuration not stated),12.6
15,Clc1ccc(-c2nc(CN3CCCC3Cn3cncn3)co2)cc1 (configuration not stated),-24.2
16,COc1ccc(C)cc1NC(=O)Nc1cnc(O)nc1O,0.29
17,CN(C)S(=O)(=O)CCCN1CCc2c(ncn2C2CC2)C1,33.7
18,COc1ncccc1C(=O)NC1(c2cccc(F)c2)CCOCC1,65.3
19,Cc1nc(CN2CCN(S(=O)(=O)N3CCOCC3)CC2)oc1C,31.2
